Assay outcomes: PubChem BioAssay, National Center for Advancing Translational Sciences (NCATS)
Hits are enriched below; roughly 7.9% of the tested compounds scored in any of these assays.
HCV inh – blocks hepatitis C virus; Huh7.5.1 HCVcc-Cre infection, luciferase reporter, 44 h; Potency, µM (series often up to 41.8 µM), without a hit: at the top dose activity change, negative = inhibition, actives largely listed as inhibitors; 340,000 tested, 3.4% active; AID 651820; active = well fitted inhibition curve with a large enough effect; inconclusive = small, poorly fitted or top-dose-only effect, or another doubt; inactive = no such curve, though single readings can be large or run the other way; note: potency is the fitted concentration of half-maximal effect
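HCVcc-Cre virus at an moi near 0.5 was added right after compound to cells cultured 4 h from seeding (1,000 cells/well). Luciferase activity was determined 44 h later, 15 min after substrate addition at RT.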
Marburg entry inh – blocks Marburg virus binding to or entry into cells; Marburg virus pseudotyped entry inhibition, cell reporter; Potency, µM (top dose mostly 37.8 µM), without a hit: at the highest dose activity change, negative = inhibition, actives largely listed as inhibitors; 300,000 tested, 1.8% active; calls by dose curve; tested in HEK293 cells; note: potency is the fitted concentration of half-maximal effect
HCMV antiviral – blocks human cytomegalovirus replication | HFF cells, HCMV-luciferase reporter, 72 h; active compounds read low | activity change, negative = inhibition, % at 57.5 µM | 410,000 tested, 4.5% active | AID 1259415; in the data active = activity change below about -60%; inconclusive = no clear call, values can overlap the other calls; inactive = above about -39%
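Compounds were evaluated in HFFs infected with an HCMV luciferase reporter virus (MOI 1 PFU/cell). Luciferase in lysates collected 72 h post infection served as the replication measure.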
FMDV antiviral – blocks foot and mouth disease virus; AID 1159524; FMDV antiviral cell-based qHTS; Potency, µM (top dose mostly 57.9 µM), without a hit: top-dose activity change, negative = inhibition, most hits filed as inhibitors; 410,000 tested, 1.2% active; calls by dose curve; tested in HEK293T cells; note: read-out not given here; potency is the fitted concentration of half-maximal effect; nearly all actives have a fitted effect of over 45% in size
LASV entry inh – blocks Lassa virus binding to or entry into cells. Potency, µM (doses to about 37.9 µM), for the others: at the top dose activity change, negative = inhibition, usual class: inhibitors. Lassa virus pseudotype entry inhibition, cell reporter. AID 540256. 300,000 tested, 1.2% active; calls by dose curve; tested in HEK293 cells; note: potency is the fitted concentration of half-maximal effect; nearly all actives have a fitted effect of over 50% in size
* marks the source's active call; other numbers are inactive results; ? = inconclusive; / = not tested or not shown; [ ] = another dose, or the depositor's remark. % is set by controls: 0 for no effect and ±100 for the full control effect.

SMILES	HCV inh	Marburg entry inh	HCMV antiviral	FMDV antiviral	LASV entry inh
CCOc1ccc(NC(=O)CSc2nccn(-c3ccc4c(c3)OCCO4)c2=O)cc1	-1%	0%	-21	-18%	-5%
CCOC(=O)C1(c2ccccc2)CCN(CCC(=O)Nc2ccc(OC)cc2)CC1	/	/	6	-17%	/
CCC(=O)Nc1ccc(C(=O)NNC(=O)COc2cc(C)ccc2C)cc1	-3%	15%	-22	-12%	11%
N#CC1=C(SCC(=O)c2ccc(Br)cc2)NC2=C(C(=O)CCC2)C1c1ccco1 (stereo not given)	4.5µM*	8.9µM*	-25	?	?
O=c1cc(-c2ccc(O)cc2)oc2cc(OC3OC(CO)C(O)C(O)[C@H]3O[C@@H]3OC[C@@](O)(CO)C3O)cc(O)c12 (stereo not given in full)	/	/	/	-12%	/
Cc1nc(N2CCN(C(=O)c3ccco3)CC2)c2c3c(sc2n1)CC(C)CC3 (stereo not given)	13µM*	13µM*	?	?	?
COc1ccc(NC(=S)N2CCCC(c3nc4ccc(C)cc4[nH]3)C2)c(OC)c1 (stereo not given)	?	-9%	-87*	-5%	-10%
COc1ccc(C(=O)N2CCN(c3nc4c(OC)cccc4s3)CC2)cc1OC	/	/	-84*	?	?
O=C(N/N=C/c1ccc(O)c(O)c1)N/N=C/c1ccc(O)c(O)c1	15%	?	20	0%	-8%[46.1 µM]
Cc1ccc(C(NC(=O)NC(C)c2ccccc2)C(Cl)(Cl)Cl)cc1F (stereo not given)	10µM*	?	-100*	?	?
Cc1ccccc1NC(=O)/C(=C/c1ccco1)c1ccccc1	-14%	-23%	-104*	0%	-7%
O=S1(=O)N[C@H](c2ccccc2)COc2cc(Br)ccc21	/	/	-6	/	-3%[46.1 µM]
CCOC(=O)c1c2c3c(cccc3[nH]c1=O)C(=O)c1ccccc1-2	-12%	-5%[46.1 µM]	55	-9%	-1%
COc1ccccc1Nc1nc(-c2sc(NC(=O)C(C)(C)C)nc2C)cs1	2.5µM*	/	-88*	-17%	/
S=c1[nH]nc(C2CC2c2ccc(Cl)cc2)n1-c1ccc(Cl)cc1 (stereo not given)	14%	-21%	25	-12%	16µM*
COc1ccc(NC(=O)CC2C(=O)N(c3ccc(F)cc3)C(=O)N2Cc2cccnc2)cc1 (stereo not given)	/	/	13	12%	24%[46.1 µM]
NC(=O)c1nsc(C(=O)N(c2ccccc2)C(C(=O)NCC2CCCO2)c2cccs2)c1N (stereo not given)	-5%	?	-19	-20%	?
O=C(Nc1cccc(C(=O)O)c1)/C(=C\C=C\c1ccccc1)NC(=O)c1ccccc1	11%	22%[46.1 µM]	-104*	4%	13%[46.1 µM]
O=C(CCl)N(O)c1ccc(C=Cc2ccccc2)cc1	?	?	8	20%	8.9µM*
COc1ccc(S(=O)(=O)Nc2ccc3c(c2)C(=O)N([C@H](C)CO)C[C@H](C)[C@@H](CN(C)S(=O)(=O)c2ccc(OC)cc2)O3)cc1	36%[8.37 µM]	/	-92*	-8%	/
COc1ccccc1NC(=O)c1cc2cc(Br)ccc2cc1O	11µM*	/	-29	?	/
COc1cccc(N2CCN(Cc3nc4ccccc4c(=O)[nH]3)CC2)c1	6%	-17%[46.1 µM]	53	0%	13%
Cn1cccc1-c1nc2ccc(NC(=O)c3ccc([N+](=O)[O-])cc3)cc2[nH]1	?	26%	26	-17%	15%
CC(C)Oc1ccc(OCCn2c(S(=O)(=O)O)nc3c(N)ncnc32)cc1	13%	/	63	-1%	/
CCOc1ccc(N(CC)S(=O)(=O)N2CCCC(C(=O)NCCc3ccccc3OC)C2)cc1 (stereo not given)	/	/	-28	?	?
SMILES	HCV inh	Marburg entry inh	HCMV antiviral	FMDV antiviral	LASV entry inh
COc1ccc([C@]23Cc4c(ccc5ccccc45)[C@H](O2)C2=C(CCCC2=O)O3)cc1	/	-21%[14.2 µM]	/	/	/
N[C@H](C(=O)O)c1nn[nH]n1	/	/	/	-21%	/
Cc1c(C)c2ccc(OCC(=O)NC(Cc3ccc(Cl)cc3)C(=O)O)cc2oc1=O (stereo not given)	?	/	-37	-10%	/
O=C(NCc1ccncc1)c1cnn(-c2nccc(-c3cc4ccccc4o3)n2)c1C1CC1	/	/	/	-19%	/
CC[n+]1c(/C=C2/C=C(C)CC(C)C2)sc2ccccc21 (stereo not given)	3.5µM*	?	-9	?	?
COc1ccc(NC(=S)N(CCC(C)C)C2CCN(C(C)C)CC2)cc1	?	/	-31	-12%	/
O=C(N/N=C/c1ccc(Cl)cc1)c1sccc1OCc1ccc(F)cc1	?	?	-16	4%	?
Cc1ccc(NC(=O)CSc2nc3ccccc3c3nc(CCn4c(C)nc5ccccc54)nn23)cc1F	/	/	-11	-27%	-12%[46.1 µM]
CCCCCC1CC(CC#CCN2CCOCC2)C(=O)O1 (stereo not given)	-8%	10%	14	-25%	-19%[14.3 µM]
O=C(C1=C[C@@H](c2ccc(Br)cc2)C[C@@H](OCCCCO)O1)N1CCN(Cc2ccccc2)CC1	-4%	/	-94*	?	/
COc1ccc(C(=O)Nc2ccc(NC(=O)c3ccccn3)cn2)cc1	-20%	-2%[46.1 µM]	-32	4%	?
CCOC(=O)C1CCCN(Cc2nc(N)nc(Nc3ccc(Cl)cc3)n2)C1 (stereo not given)	?	7.1µM*	?	28µM*	-8%
Cc1ccccc1CN1N=C(/C=C/c2ccccc2)CCC1=O	-23%	7%[14.2 µM]	2	?	7.9µM*
CN1CCN(c2ccc(NC(=O)c3ccc(Oc4ccccc4)cc3)cc2)CC1	?	?	-37	-5%	?
OC[C@@H](O)COc1cccc2ccccc12	/	/	/	6%	/
COc1ccc(N2C(=O)[C@@H]3[C@@H](C2=O)[C@@H]2C=C[C@H]3C23CC3)c(OC)c1	/	14%[46.1 µM]	/	/	/
CCCNC(=O)c1cn(CC)c2cc(N3CCN(C(=O)c4ccco4)CC3)c(F)cc2c1=O	10µM*	/	-36	0%	/
CC(C)(CO)NCc1ccccc1OCC(=O)Nc1ccccc1	-30%	-6%	10	/	10%
O=C(NCCc1ccncc1)[C@@H]1[C@@H](CO)[C@@H]2Cn3c(cccc3=O)[C@H]1N2Cc1ccccc1F	/	/	24	/	/
COc1ccccc1N(CC(=O)NCCSCc1ccc(C)cc1)S(=O)(=O)c1ccccc1	13µM*	/	-15	?	/
O=C(N/N=C1\C[C@@H](O)[C@@H](O)[C@@H]2[C@@H]3C(=O)N(c4cccc(Oc5ccccc5)c4)C(=O)[C@@H]3CC[C@H]12)OCc1ccccc1	/	4%[14.2 µM]	/	/	/
Cn1nnnc1Sc1ncnc2scc(-c3ccc([N+](=O)[O-])cc3)c12	/	/	-100*	11µM*	/
Cc1ccc(NC(=S)Nc2cccnc2)c(S(=O)(=O)N2CCCCC2)c1	11µM*	?	-75*	-19%	?
Cn1nnnc1Sc1c(Cl)cccc1[N+](=O)[O-]	1%	9%	-91*	1%	3%
COc1cc(C)cc(C(=O)C=Cc2ccccc2)c1O	-15%	?	37	32µM*	-28%[46.1 µM]
CN1C(=O)/C(=C/c2cccc(Cl)c2)Sc2ccc(C(=O)N3CCOCC3)cc21	11µM*	/	?	-5%	/
CC(=O)Nc1ccc(-c2ccnc3c2CC(C(=O)NCc2ccccc2)O3)cc1 (stereo not given)	/	/	-64*	-20%	/
